Rows were chosen to be rich in hits. Some 1.2% of all compounds tested hit in one or more screens of this group.
NR5A2 inv ag: inverse agonists of human LRH-1 (NR5A2). HEK293T StAR-luciferase reporter, LRH-1 transfected, 24 h. inhibition, % at 3.6 µM. O00482. hit rate 0.13% among 360,000. AID 602396;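 active = inhibition above the mean inhibition of all tested compounds plus 3 SD, cut at about 73% in these data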;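 note: 0% = DMSO wells and 100% = reporter-only cells lacking LRH-1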
NCOA2 inhibitor: inhibits human steroid receptor coactivator 2; AID 651957; hit rate 0.17% among 370,000; HEK293 GAL4-SRC2 luciferase reporter, luminescence; inhibition, % at 9 µM;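 active = inhibition above the mean inhibition of all tested compounds plus 3 SD, set per campaign, cut at about 52% in these data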;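 note: 0% = DMSO treated cells and 100% = cells given Gossypol at 36 µM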
Efflux pump inh: inhibitors of Candida antifungal efflux pumps expressed in yeast; S. cerevisiae Candida pump triplex, Nile Red efflux; inhibition, % at 10 µM; hit rate 0.44% among 330,000; AID 485275;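 active = plate passing quality check with inhibition over a set limit, or well fluorescence over plate mean plus 4 SD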;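 note: Nile Red retained in pooled yeast measured as flow cytometry median fluorescence; 0% = buffer negative control and 100% = Enniatin B positive control; higher means more Nile Red kept so more efflux inhibition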
COUP-TFII inh: blocks human COUP-TFII nuclear receptor. P24468. HEK293T NGFI-A luciferase reporter, luminescence. inhibition, % at 8.6 µM. hit rate 0.7% among 370,000. AID 686940;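 active = inhibition above a per-plate cutoff, mean inhibition of test wells between control levels plus 3 SD, cut at about 38% in these data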;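 note: cells cotransfected with COUP-TFII expression vector driving the NGFI-A reporter; 0% = median of COUP-TF2 test wells and 100% = reporter-only cells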
SRC3 inh: inhibits human SRC3 coactivator; Q9Y6Q9; HEK293 GAL4-SRC3 luciferase reporter, luminescence; inhibition, % at 3.6 µM; hit rate 0.17% among 360,000;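 active = inhibition above a per-campaign cutoff, the mean of all compounds plus 3 SD, cut at about 60% in these data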;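 note: 0% = DMSO-treated cells and 100% = gossypol-treated cells at 36 µM; higher means less SRC3-driven luciferase light from the GAL4 reporter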
SRC1 inh: inhibitors of human steroid receptor coactivator 1 (SRC1); Q15788; HEK293 GAL4-SRC1 luciferase reporter, luminescence; inhibition, % at 3.6 µM; hit rate 0.12% among 360,000;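 active = inhibition above the campaign mean plus 3 SD, with each screening campaign given its own cutoff, cut at about 60% in these data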;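 note: 0% = DMSO treated cells and 100% = gossypol at 36 µM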
Target sequence (Q15788 whole entry, looked up, the tested form may be a part): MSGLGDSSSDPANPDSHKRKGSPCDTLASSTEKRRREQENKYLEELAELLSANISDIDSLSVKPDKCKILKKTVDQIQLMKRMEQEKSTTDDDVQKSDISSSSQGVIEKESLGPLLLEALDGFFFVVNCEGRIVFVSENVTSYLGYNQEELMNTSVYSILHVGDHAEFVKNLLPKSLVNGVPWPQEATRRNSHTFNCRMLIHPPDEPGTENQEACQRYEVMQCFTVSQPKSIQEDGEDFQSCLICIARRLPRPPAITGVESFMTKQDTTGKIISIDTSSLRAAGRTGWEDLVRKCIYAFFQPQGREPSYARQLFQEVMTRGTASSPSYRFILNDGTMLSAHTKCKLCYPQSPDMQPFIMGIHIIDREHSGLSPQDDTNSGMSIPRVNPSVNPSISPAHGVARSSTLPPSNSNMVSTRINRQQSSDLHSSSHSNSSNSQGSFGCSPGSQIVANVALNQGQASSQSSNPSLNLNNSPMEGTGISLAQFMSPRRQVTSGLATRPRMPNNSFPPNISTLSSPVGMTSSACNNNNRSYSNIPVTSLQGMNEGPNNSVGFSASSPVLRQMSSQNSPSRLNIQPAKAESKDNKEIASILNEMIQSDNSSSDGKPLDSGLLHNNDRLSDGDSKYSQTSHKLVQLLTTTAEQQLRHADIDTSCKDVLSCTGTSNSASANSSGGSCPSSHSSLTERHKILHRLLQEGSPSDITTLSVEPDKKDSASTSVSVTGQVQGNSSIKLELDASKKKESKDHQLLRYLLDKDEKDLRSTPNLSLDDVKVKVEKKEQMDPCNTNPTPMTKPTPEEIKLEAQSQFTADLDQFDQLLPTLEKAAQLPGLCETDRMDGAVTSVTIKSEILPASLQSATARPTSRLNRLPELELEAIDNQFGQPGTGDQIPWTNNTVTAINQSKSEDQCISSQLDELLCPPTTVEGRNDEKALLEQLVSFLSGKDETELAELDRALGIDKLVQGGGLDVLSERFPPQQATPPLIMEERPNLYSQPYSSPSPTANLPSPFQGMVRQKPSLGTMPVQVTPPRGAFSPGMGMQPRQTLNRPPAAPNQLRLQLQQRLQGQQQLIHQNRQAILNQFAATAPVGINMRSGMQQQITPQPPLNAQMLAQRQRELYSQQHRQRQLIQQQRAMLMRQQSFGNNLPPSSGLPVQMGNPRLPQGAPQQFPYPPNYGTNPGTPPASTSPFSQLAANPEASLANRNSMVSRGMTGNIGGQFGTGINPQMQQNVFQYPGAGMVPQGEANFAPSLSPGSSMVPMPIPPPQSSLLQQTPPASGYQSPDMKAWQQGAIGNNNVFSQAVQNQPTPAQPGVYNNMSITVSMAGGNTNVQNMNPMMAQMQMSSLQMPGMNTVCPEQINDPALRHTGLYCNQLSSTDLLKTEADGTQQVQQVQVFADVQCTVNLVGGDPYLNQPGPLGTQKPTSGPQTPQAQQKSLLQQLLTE
Yeast cmpd fluor: compound fluorescence in yeast efflux pump counter-screen | shares compounds with Efflux pump inh | S. cerevisiae AD/pABC3, flow cytometry | fluorescence ratio to DMSO, % at 10 µM | hit rate 4% among 1,700;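 active = fluorescence ratio to DMSO above its plate's cutoff, the plate mean ratio plus 5 SD, cut at about 210% in these data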;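 note: unstained yeast with no Nile Red so the signal is compound autofluorescence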
CaMdr1 efflux inh: Candida Mdr1 efflux pump inhibition. inhibition, % at 10 µM. hit rate 1% among 1,700. shares compounds with Efflux pump inh. S. cerevisiae AD/CaMDR1, Nile Red efflux, flow cytometry; in the data active = inhibition above about 26%;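 note: 0% = DMSO vehicle and 100% = reference inhibitor; higher means more Nile Red retained so more efflux inhibition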
Cdr2 pump inh: Candida Cdr2 efflux pump inhibition | shares compounds with Efflux pump inh | S. cerevisiae AD/CaCDR2, Nile Red retention, flow cytometry | Nile Red retention ratio vs DMSO, % at 10 µM | hit rate 4% among 1,700; in the data active = Nile Red retention ratio vs DMSO above about 190%;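 note: higher ratio means more blocking of Cdr2 efflux of the dye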
CaCdr1 efflux inh: blocks the Candida albicans Cdr1 efflux pump in yeast | shares compounds with Efflux pump inh | S. cerevisiae AD/CaCDR1, Nile Red efflux, flow cytometry | inhibition, % at 10 µM | hit rate 1% among 1,700;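 active = inhibition above the screen-wide mean plus twice its standard deviation, cut at about 32% in these data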
Active calls of the source: *; x = not tested or not shown; + = active, no number.

SMILES	NR5A2 inv ag	NCOA2 inhibitor	Efflux pump inh	COUP-TFII inh	SRC3 inh	SRC1 inh	Yeast cmpd fluor	CaMdr1 efflux inh	Cdr2 pump inh	CaCdr1 efflux inh
COc1ccc(NC(=O)C2CCN(c3nc(-c4ccc(OC)cc4)no3)CC2)cc1	14	1	0	-17	-16	12	x	x	x	x
CC(C)=C1C2CCC1C1C(=O)N(c3nc(-c4ccc(C(C)C)cc4)c(C)s3)C(=O)C21 (centres undefined)	-9	13	0.4*	22	13	-7	105	0	99	0
Nc1[nH]c(C(=O)c2ccccc2)c(-c2ccc(Br)cc2)c1C(=O)NCCc1c[nH]c2ccccc12	-31	-10	x	3	x	x	x	x	x	x
C/C(=N\NC(=O)c1c(Cl)c(C)nn1C)c1ccc(NC(=O)c2ccncc2)cc1	9	-11	0	-20	5	6	x	x	x	x
CN(CCCS(=O)(=O)[O-])c1ccc(/C=C/c2ccc3ccccc3[n+]2C)cc1	-3	-1	0	6	13	-8	x	x	x	x
N#Cc1ncc(-c2ccc3c(c2)OCCOCCOCCOCCO3)nc1C#N	11	-5	9.6*	-6	17	-47	89	0	112	0
Cc1ccc(-n2c(=O)[nH]c3c(C(N)=O)nc(-c4ccc(C)o4)nc32)cc1	-2	2	0	4	-11	-23	99	0	93	0
Cc1ccc(S(=O)(=O)CCSc2nccn2C)cc1	7	-8	3.3*	9	12	-3	98	0	99	0
COc1ccc(-c2cc(C(=O)Nc3ccc(C)c(N)c3)c3ccccc3n2)cc1	-42	-45	0.5*	-5	-67	-22	107	0	103	0
O=C(O)CC(C(=O)O)N1C(=O)/C(=C/c2ccc(-c3nc4ccccc4s3)o2)SC1=S (centres undefined)	-4	-28	0	9	1	-6	101	0	107	0
O=C(c1cc(COc2ccc(-n3cncn3)cc2)on1)N1CCCC1	-13	6	9.9*	2	19	-35	105	0	106	0
CC1CC(C)CN(c2ncc3c(n2)CC(c2ccc(Cl)cc2)CC3=O)C1 (centres undefined)	5	-20	6.7*	-26	-11	31	111	0	112	0
COCCCn1c(SCC(=O)OC2CCCCC2)nnc1-c1cccs1	10	-1	1.3*	-5	19	3	96	0	120	0
CCc1nccn1CCC(=O)NC1CCCc2c1cnn2-c1ccc(F)cc1F (centres undefined)	4	20	1	6	11	-22	x	x	x	x
COCCNC(=O)c1oc2ccc3c(c2c1C)C(O)CC(C)(C)O3 (centres undefined)	-26	-7	0	-5	5	-19	x	x	x	x
O=C(COC(=O)c1c2ccccc2cc2ccccc12)Nc1ncc(C(F)(F)F)cc1Cl	-10	-22	0.4*	-1	-1	-18	113	0	110	0
Cn1c(=O)c2c(SCC(=O)NCC3CCCO3)nc(-c3ccccc3Cl)nc2n(C)c1=O (centres undefined)	2	-11	0.8*	12	13	-8	81	0	87	0
Cc1[nH]c2ccccc2c1CCN(Cc1cccnc1)C(=S)NC(C)(C)C	-2	7	0	10	-15	-8	x	x	x	x
COc1ccc(NC(NC(=O)c2cccnc2)C(Cl)(Cl)Cl)cc1 (centres undefined)	-3	-38	1	6	10	3	x	x	x	x
Cc1ccc(C(=O)Nc2cccc3ccccc23)cc1	9	-56	0	-4	-1	-2	x	x	x	x
O=C(O)CCN1C(=O)/C(=C/c2ccc(-c3nc4ccccc4s3)o2)SC1=S	-4	2	1.9*	-13	-10	-7	137	0	+	0
CCc1c(C)nc2c(OC)cccc2c1SCCC(=O)O	14	-9	10*	-5	13	-4	112	0	112	0
CCN(Cc1nc2cc(Cl)ccc2c(=O)[nH]1)C(=O)c1cccc(OCc2c(C)noc2C)c1	-14	-1	1.6*	5	11	-12	95	0	87	0
CCOC(=O)c1cc2c(C)n(-c3ccc(OCC)cc3)c(C)c2ccc1=O	-8	13	0	-2	-5	-16	x	x	x	x
CCOC(=O)N1CCC(NC(=O)CN2C(=O)CCSc3ccccc32)CC1	-9	-26	0	9	8	11	100	0	90	0
SMILES	NR5A2 inv ag	NCOA2 inhibitor	Efflux pump inh	COUP-TFII inh	SRC3 inh	SRC1 inh	Yeast cmpd fluor	CaMdr1 efflux inh	Cdr2 pump inh	CaCdr1 efflux inh
CCCCCC(=O)N/N=C(\C)c1ccc(Cl)cc1	6	13	9.8*	13	9	-7	111	0	97	0
Cc1ccccc1-n1nc(C(=O)c2cccs2)cc(-c2nc3ccccc3[nH]2)c1=N	18	-34	0.3*	-22	-12	-5	95	0	104	0
O=C1CCN(Cc2ccc(Cl)cc2)N1	11	4	2.1*	-13	3	2	98	0	90	0
COC(=O)[C@@]12C[C@@H](CC(=O)N3CCCC3)C(=O)N(Cc3ccccc3)C1=CCC(C)(C)C2	5	-11	x	-5	x	x	x	x	x	x
Clc1ccc(-c2n[nH]c3c2CCC3)cc1Cl	-11	17	0.6*	6	-4	-12	94	0	104	0
Cc1nc2sc3c(c2c2nnc(SCC(=O)NCc4ccco4)n12)CCCC3	5	-7	0.8*	11	24	2	95	0	107	0
CCN(CCO)Cc1csc2cc(C)ccc12	8	0	7.5*	13	20	20	88	0	96	0
Cc1ccc(Cn2nnc3c(=O)[nH]c(C4CCN(S(=O)(=O)c5ccc(F)cc5)CC4)nc32)cc1	-3	2	0	-2	12	8	100	0	116	0
O=C(CN(c1cccc(C(F)(F)F)c1)S(=O)(=O)c1ccccc1)N1CCOCC1	6	-11	0	-1	-10	-4	x	x	x	x
COC(=O)[C@]12CCCCC=C1N(CCC1=CCCCC1)C(=O)[C@H](CC(=O)NCc1cccc3ccccc13)C2	2	3	x	10	x	x	x	x	x	x
Cc1cc(C)c2c(n1)sc1c(-c3ccccc3)c(C#N)c(N)nc12	13	10	18*	-10	-5	-4	107	0	103	0

Screening results from PubChem BioAssay.
